Many of the other results were omitted from the sample, so hits are more common in it than they were.
Dicer processing: inhibitors of Dicer pre-microRNA processing, primary screen, biochemical, cat-ELCCA, chemiluminescence; cat-ELCCA pre-miR-21 Dicer processing; hits give high values; z-score at 25 µM; 47,000 compounds, 6% hits; AID 1347074, 2019; in the data active means z-score above about 3, passing the limit was not always enough;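 further: plate controls were vehicle for no effect and no enzyme for full effect; higher signal means more uncleaved substrate so more Dicer inhibition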
* = called active by the depositor.

SMILES	Dicer processing
COc1ccc(C2Nc3ccccc3-c3nnc(SC)nc3O2)cc1 (centres undefined)	1.5
O=C(CC(C(=O)O)C1CCCO1)NC1CCCCC1 (centres undefined)	-0.13
O=C1C2C(c3ccccc3)OC3(C(=O)c4ccccc4C3=O)C2C(=O)N1Cc1ccccc1 (centres undefined)	-0.15
CCCCCOC(=O)Cn1c(=O)oc2ccc(C)cc21	1
CCCN(CCC)S(=O)(=O)c1cccc(-c2cn3cccc(C)c3n2)c1	0.04
COc1ccc(Nc2nc(NC(=O)Nc3ccc(Cl)cc3)n[nH]2)cc1	10*
CC(C)NC(=O)NNC(=O)C(C)n1nnc(N2CCOCC2)n1 (centres undefined)	-0.54
Cc1ccc(-n2c(=O)[nH]c3sc(-c4ccccc4)cc3c2=O)cc1	3.2*
CCCS(=O)(=O)c1c(S(=O)(=O)CCC)c2c(C)cccn2c1C(=O)OC	0.26
Cc1nn(C)cc1CNC(=O)c1cnn2c1NC(c1ccc(Br)cc1)CC2C(F)(F)F (centres undefined)	0.99
COc1cc(-c2cc3c(c(N)c2C#N)c(=O)oc2ccccc23)cc(OC)c1OC	3.7*
CCOC(=O)c1cc(=O)c2ccccc2o1	-0.25
CSc1ccccc1NC(=O)Cn1cnc([N+](=O)[O-])n1	-0.09
CNc1nnc(SCc2csc3ccccc23)s1	0.81
Nc1nc2c(c(=O)[nH]1)C(c1ccc(OCc3ccc(F)cc3)cc1)CC(=O)N2 (centres undefined)	0.24
O=S(=O)(Nc1cccc(-c2cn3ccccc3n2)c1)c1ccc(F)cc1	1.9
COc1ccccc1Nc1nc(-c2sc(N)nc2C)cs1	-3.3
CCCCCCN1N=C(C)C(C(=O)c2ccc(Br)cc2)C1=O (centres undefined)	-5.5
CNC(=S)Nc1cc(C(F)(F)F)cc(C(F)(F)F)c1	1.3
CC1CCC(C)N(C(=O)c2cc3n(n2)C(C(F)(F)F)CC(c2ccco2)N3)C1 (centres undefined)	0.82
COc1ccc(C(O[C@H]2C[C@H](n3cc(C)c(=O)[nH]c3=O)O[C@@H]2CO)(c2ccccc2)c2ccc(OC)cc2)cc1	-1
Cn1cnc2c(NCc3ccco3)ncnc21	-1.5
C=CCN(c1ccccc1C1=N/C(=C\c2ccc(C)cc2)C(=O)O1)S(=O)(=O)c1ccc(Cl)cc1	-0.86
O=C(Cn1cnc2c(cnn2-c2ccccc2)c1=O)c1ccc(Cl)cc1	-0.65
CC(C)CCC(O)(CCN1CCCCC1)c1ccccc1 (centres undefined)	2.1
SMILES	Dicer processing
CN1C2C=C(N(CCc3ccccc3)C(=O)c3ccccc3)CC1CC2 (centres undefined)	3.1*
O=C1CC(c2ccc3c(c2)OCO3)c2c(ccc3ccccc23)N1 (centres undefined)	0.95
COc1ccc(C2CC(=O)C3=C(C2)NC(C)=C(C(=O)OC(C)C)C3c2ccc(F)cc2)cc1 (centres undefined)	-0.25
Clc1ccc(C2N(Cc3ccccc3)CCC3CCCCN32)cc1Cl (centres undefined)	-0.15
NC(=O)c1ccc(-c2ccnc(-c3ccc(Br)s3)n2)cc1	2.6
CCN(CC)c1ncnc2c1sc1nc(C)c3c(c12)CC(C)(C)OC3	-0.79
O=C(CSC1=NCCCCC1)c1ccc([N+](=O)[O-])cc1	-2.1
CC1CC(NC(=S)NCc2csc3ccccc23)CC(C)(C)C1 (centres undefined)	-1
CCOC(=O)C(=O)N1c2ccccc2Sc2ccccc21	9.8
CC(=O)Nc1ccc(OC(=O)c2cccc(C(F)(F)F)n2)cc1	-0.93
Fc1cccc2c(OC3CCN(Cc4ccccc4)CC3)cc(C(F)(F)F)nc12	-2
Clc1ccc(Cn2c(-c3cncs3)nc3ccccc32)cc1	1.3
CCOC(=O)C1=C(Nc2ccc(OS(=O)(=O)c3ccc(Cl)cc3)cc2)C(=O)N(C(C)(C)C)C1	-0.34
O=S(=O)(c1ccccc1)N1CCSC1c1ccc(Cl)cc1 (centres undefined)	-1
CC(C)S(=O)(=O)c1csc(NC(=O)N=S(C)(=O)c2ccc(Cl)cc2)c1Cl (centres undefined)	-0.93
Cc1cc(Cl)ccc1N=C(C#N)C1=C(O)c2ccccc2C1=O	4.8*
CC1(C)CC(=O)C2=C(C1)Nc1nc(-c3cccnc3)nn1C2c1ccc(Cl)cc1 (centres undefined)	1.6
Cc1ccc(C(=O)CC2(O)C(=O)Nc3ccccc32)cc1 (centres undefined)	-0.4
COCCNC(=O)c1cc2nc3c(c(C(F)(F)F)n2n1)CCc1ccccc1-3	3.2*
C=CCNC(=O)C(=O)NCCc1c[nH]c2ccccc12	3.7*
COC(=O)c1ccsc1NC(=O)CN1CCN(S(=O)(=O)c2ccc(Cl)cc2)CC1	3*
Cc1cccc(NC(=O)Nc2ccc(Cc3ccc(NC(=O)Nc4cccc(C)c4)cc3)cc2)c1	2.7
COc1ccc(NC2=NS(=O)(=O)c3ccccc32)c(OC)c1	1.1
Cc1c(NC(=O)CSc2nnc3c4ccccc4n(C)c3n2)c(=O)n(-c2ccccc2)n1C	3.2*

Screening data deposited in PubChem BioAssay by Center for Chemical Genomics, University of Michigan.
